# Source: PubChem
# This is a sample that favours compounds with a hit; in the whole collection about 0.81% have one here.
# SRC2 inh: inhibits human steroid receptor coactivator 2; Q15596; inhibition, % at 9 µM; HEK293 GAL4-SRC2 luciferase reporter, luminescence; 0.17% of 370,000 active;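 active means inhibition above the mean inhibition of all tested compounds plus 3 SD, set per campaign, cut at about 52% in these data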;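 further: 0% = DMSO treated cells and 100% = cells given Gossypol at 36 µM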
# NR5A2 inv ag: NR5A2 inverse agonism in reporter assay; HEK293T StAR-luciferase reporter, LRH-1 transfected, 24 h; 0.13% of 360,000 active; inhibition, % at 3.6 µM; O00482;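 active means inhibition above the mean inhibition of all tested compounds plus 3 SD, cut at about 73% in these data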;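 further: 0% = DMSO wells and 100% = reporter-only cells lacking LRH-1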
# Target sequence (O00482 whole entry, looked up): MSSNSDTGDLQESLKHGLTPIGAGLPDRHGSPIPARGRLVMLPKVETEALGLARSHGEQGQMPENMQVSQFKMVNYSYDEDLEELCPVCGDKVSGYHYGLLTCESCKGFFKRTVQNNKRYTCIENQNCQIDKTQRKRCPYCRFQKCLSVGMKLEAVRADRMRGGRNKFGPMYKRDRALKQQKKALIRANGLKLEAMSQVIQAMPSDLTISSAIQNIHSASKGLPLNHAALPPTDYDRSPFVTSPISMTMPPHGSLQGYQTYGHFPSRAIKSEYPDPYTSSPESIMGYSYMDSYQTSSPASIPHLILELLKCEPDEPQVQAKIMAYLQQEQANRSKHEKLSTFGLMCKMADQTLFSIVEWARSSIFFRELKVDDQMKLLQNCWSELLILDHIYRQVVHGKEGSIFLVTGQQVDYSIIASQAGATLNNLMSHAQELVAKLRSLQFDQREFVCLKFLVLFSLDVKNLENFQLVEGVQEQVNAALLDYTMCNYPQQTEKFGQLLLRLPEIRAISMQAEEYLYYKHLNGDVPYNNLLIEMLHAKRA
# COUP-TFII inh: inhibitors of human COUP-TFII (NR2F2); P24468; HEK293T NGFI-A luciferase reporter, luminescence; inhibition, % at 8.6 µM; 0.7% of 370,000 active; AID 686940;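 active means inhibition above a per-plate cutoff, mean inhibition of test wells between control levels plus 3 SD, cut at about 38% in these data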;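 further: cells cotransfected with COUP-TFII expression vector driving the NGFI-A reporter; 0% = median of COUP-TF2 test wells and 100% = reporter-only cells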
# SRC3 inh: inhibits human SRC3 coactivator; Q9Y6Q9; HEK293 GAL4-SRC3 luciferase reporter, luminescence; inhibition, % at 3.6 µM; 0.17% of 360,000 active; AID 588352;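 active means inhibition above a per-campaign cutoff, the mean of all compounds plus 3 SD, cut at about 60% in these data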;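 further: 0% = DMSO-treated cells and 100% = gossypol-treated cells at 36 µM; higher means less SRC3-driven luciferase light from the GAL4 reporter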
# SRC1 inh: inhibits human SRC1 coactivator. HEK293 GAL4-SRC1 luciferase reporter, luminescence. inhibition, % at 3.6 µM. 0.12% of 360,000 active;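 active means inhibition above the campaign mean plus 3 SD, with each screening campaign given its own cutoff, cut at about 60% in these data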;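 further: 0% = DMSO treated cells and 100% = gossypol at 36 µM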
# VP16 Luc counter: inhibits VP16 reporter, flagging COUP-TFII antagonist hits; shares compounds with COUP-TFII inh; HEK293 Gal4-VP16 luciferase reporter, luminescence; inhibition, % at 8.5 µM; 25% of 2,500 active; in the data active means inhibition above about 13%
# NR2F2 inh conf: confirmation of human COUP-TFII (NR2F2) inhibitors. inhibition, % at 8.5 µM. 45% of 2,500 active. HEK293 NGFI-A luciferase reporter, luminescence. shares compounds with COUP-TFII inh;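 active means mean inhibition over three repeats above a set limit taken from the earlier primary screen, cut at about 38% in these data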;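 further: 100% = cells given the luciferase reporter alone without the COUP-TF2 vector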
# * hit, by the source's call; nt = not tested or not shown.
SMILES,SRC2 inh,NR5A2 inv ag,COUP-TFII inh,SRC3 inh,SRC1 inh,VP16 Luc counter,NR2F2 inh conf
COc1cc(NC(=O)C2CCCN(S(=O)(=O)c3ccc(C)cc3)C2)cc(OC)c1 (centres undefined),0,nt,10,nt,nt,nt,nt
C=CCc1cccc(CNc2cnc3ccccc3c2)c1O,27,16,47*,-12,4,-53,25
COC(=O)c1cc2c(c3c4cc(OC)ccc4n(S(=O)(=O)c4cccc(C)c4)c13)C(=O)N(Cc1ccc(C(F)(F)F)cc1)C2,-20,nt,-11,nt,nt,nt,nt
Cc1nc2ccccn2c1C(=O)NC1CCCc2ccccc21 (centres undefined),18,27,42*,19,19,4,37
O=C(CNS(=O)(=O)c1ccccc1)N1CCN(c2ccccn2)CC1,-12,nt,-10,nt,nt,nt,nt
C=CCn1c(SCC(=O)Nc2ccccc2OCC)nnc1-c1ccc(C(C)(C)C)cc1,-1,nt,15,nt,nt,nt,nt
O=C(NC1CCCCN(Cc2cccc(Cl)c2)C1=O)C1CCCCC1 (centres undefined),0,nt,2,nt,nt,nt,nt
CC1(C)N=C(N)N=C(N)N1c1ccc(CCCCc2ccccc2)cc1,51,80*,70*,46,38,28*,62*
CC(=O)Nc1c(Br)cc2c(c1Br)C(=O)c1ccccc1-2,-8,16,20,-4,-26,nt,nt
O=C(Nc1ccc(Oc2ccccc2)cc1)c1csc(COCCO)n1,-8,25,43*,3,-5,-26,27
O=C(Nc1ccc(CN2CCOCC2)cc1)c1ccc(-c2cccc(Cl)c2)o1,-3,-9,62*,16,3,-18,-6
Clc1ccc(CN2CCN(N=Cc3ccncc3)CC2)cc1,33,nt,50*,nt,nt,13,35
CCCCC(NC(=O)Cc1c(C)c2cc3c4c(oc3cc2oc1=O)CCCC4)C(=O)O (centres undefined),-21,-8,-4,4,0,nt,nt
O=c1c2ccccc2oc2ccc(C#CC3(O)CCCCC3)cc12,-16,18,37,26,34,nt,nt
O=S(=O)(c1ccccc1Br)N(Cc1cn(CC2CCCCC2)nn1)C1CC1,1,nt,0,nt,nt,nt,nt
O=C(CSc1ccccc1)N1CCC(Oc2cccnc2)CC1,-9,nt,3,nt,nt,nt,nt
O=C(COC(=O)c1ccc(Sc2ncn[nH]2)c([N+](=O)[O-])c1)Nc1cccc(Cl)c1F,-4,nt,3,nt,nt,nt,nt
CC(C)(C)c1ccc(-c2noc(CCC(=O)NCC3CCCO3)n2)cc1 (centres undefined),59*,40,75*,20,22,26*,61*
COC(=O)c1cc(N/C(N)=N/c2nc(C)cc(C)n2)cc(C(=O)OC)c1,25,37,42*,37,27,-5,29
COC1=C[C@H](C(=O)N[C@H]2CCCC[C@@H]2NC(C)=O)[C@H](C)[C@@H](c2ccccc2)CC1=O,-5,nt,-21,nt,nt,nt,nt
CN(c1ccc(Cl)cc1)c1cc(=O)n(C)c2ccccc12,-39,-15,-27,27,5,nt,nt
CC(=O)c1ccc(N2CCN(C(=O)/C=C/c3ccc(S(=O)(=O)N4CCOCC4)cc3)CC2)cc1,8,21,8,0,-5,nt,nt
CN(C)CCCNS(=O)(=O)c1ccc(N2CCN(Cc3ccc4c(c3)OCO4)CC2)c([N+](=O)[O-])c1,9,7,40*,12,0,1,9
CCOC(=O)C1CCN(C(=O)c2ccc(OCC(=O)Nc3cccc(C(F)(F)F)c3)c(OC)c2)CC1,37,33,66*,13,25,-6,59*
CCOC(=O)/C=C1\CN(Cc2cc(OC)c(OC)c(OC)c2)S(=O)(=O)c2ccc(C(F)(F)F)cc21,-9,-7,48*,3,-2,-8,0
SMILES,SRC2 inh,NR5A2 inv ag,COUP-TFII inh,SRC3 inh,SRC1 inh,VP16 Luc counter,NR2F2 inh conf
CCOc1ccc(C(C)=O)cc1CSC(=N)N,24,-4,10,0,-7,nt,nt
COc1ccc(Br)cc1C(C[N+](=O)[O-])c1c(N)n(C)c(=O)n(C)c1=O (centres undefined),-28,27,41*,-3,-26,7,23
COc1cccc(CN(C)C(=O)c2cccc(S(=O)(=O)N3CCN(c4ccc(F)cc4)CC3)c2)c1OC,25,6,59*,17,8,-2,39*
C[C@@H](NC(=O)c1ccc(C#Cc2cccc(F)c2)cn1)C(C)(C)O,8,nt,-13,nt,nt,nt,nt
COc1ccccc1N1CCN(C(=O)CCC(=O)N2CCN(c3ccc(F)cc3)CC2)CC1,14,1,40*,13,16,-4,5
O=C(Nc1ccc(S(=O)(=O)Nc2ccc(F)cc2)cc1)c1ccc(CN2CCOCC2)cc1,32,35,73*,33,24,9,62*
Cc1c(/C(O)=C2\C(=O)C(=O)N(CCCN(C)C)C2c2ccco2)cnn1-c1ccccc1 (centres undefined),25,18,49*,32,21,-1,6
COc1ccc(CCNc2ncnc3sc(C)cc23)cc1OC,36,46,79*,26,19,-1,68*
CSc1nnc2c(n1)C[C@H](c1ccccc1)[C@@H](C)[C@@H](C(=O)N1CCCC1)C2,23,nt,3,nt,nt,nt,nt
c1ccc2c(c1)CCN(c1ncnc3c1[nH]c1ccccc13)C2,36,46,71*,32,23,4,76*
N#CCSc1nnc(-c2sc3ccccc3c2Cl)o1,0,12,53*,15,13,5,44*
Nc1nonc1C(=O)NCCNCc1cc(Br)ccc1OCc1ccc(F)cc1,38,25,50*,21,8,3,8
COc1ccc(C(C(=O)NC2CCCCC2)N(C(=O)CCl)c2ccc(C)cc2)cc1 (centres undefined),38,-13,-9,56,27,nt,nt
COc1ccc(-c2c[n+](CC(=O)OC3CC(C)CCC3C(C)C)c3n2CCC3)cc1 (centres undefined),5,45,64*,57,10,6,19
Cc1noc(C)c1COc1ccccc1C(=O)N(C)Cc1ccc(F)cc1,-3,22,-9,19,-2,nt,nt
COc1cccc(CN(C)[C@H]2C[C@H]3c4[nH]c5ccccc5c4CCN3C[C@H]2[C@H](C)O)c1OC,-4,nt,-10,nt,nt,nt,nt
c1ccn2cc(-c3ccc4c(c3)OCCO4)nc2c1,0,-74,6,-49,-65,nt,nt
C/C=C/c1ccc([C@@H]2[C@H](CO)N(S(C)(=O)=O)[C@H]2CN(C)C(=O)CC)cc1,-28,nt,-1,nt,nt,nt,nt
